Hit rate of the full screen: of about 5,500 compounds, about 2,000 (36%) were called active. Inconclusive results (about 18%) are left out. Rule as the data show it: active = normalized growth mostly below about 0.91 (no sharp cut-off); inconclusive = no clear call, values can overlap the other calls; inactive = mostly above about 0.92. The list shows a part of the results.
Assay: chemical genetic growth profiling, strain panel (AID 1159580);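 also: tested at 20 µM; growth read once vehicle control cultures reached saturation at 30 °C; 1 = growth at the plate median or of vehicle wells; lower values mean less growth of the strain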
Settings: growth OD
[1] = S. cerevisiae deletion strains, locus YGR078C, strain PAC10, hits give low values
[2] = S. cerevisiae deletion strains, locus YNL128W, strain TEP1, hits give low values
[3] = S. cerevisiae deletion strains, locus YNL322C, strain KRE1, hits give low values
[4] = S. cerevisiae deletion strains, locus YHR030C, strain SLT2, hits give low values
[5] = S. cerevisiae deletion strains, locus YJL095W, strain BCK1, hits give low values

Measured: normalized growth

C[N+]1(C)CCc2cc3c(cc2[C@H]1[C@@H]1OC(=O)c2c1ccc1c2OCO1)OCO3
inactive: S. cerevisiae deletion strains, locus YAL040C, strain CLN3, hits give low values 0.982 | S. cerevisiae deletion strains, locus YDR150W, strain NUM1, hits give low values 0.997 | S. cerevisiae deletion strains, locus YER002W, strain NOP16, hits give low values 0.991 | [1] 1.01 | [2] 1 | S. cerevisiae deletion strains, locus YNL153C, strain GIM3, hits give low values 0.998 | S. cerevisiae deletion strains, locus YNL175C, strain NOP13, hits give low values 0.987 | S. cerevisiae deletion strains, locus YNL197C, strain WHI3, hits give low values 1.05 | S. cerevisiae deletion strains, locus YNL224C, strain SQS1, hits give low values 0.994 | [3] 1.01 | S. cerevisiae deletion strains, locus YOR083W, strain WHI5 (second series), hits give low values 1 | S. cerevisiae deletion strains, locus YPL055C, strain LGE1, hits give low values 1.01

CCCCCCCCCCCCCCCC(=O)OCC(O)CO (centres undefined)
inactive: [4] 1 | S. cerevisiae deletion strains, locus YHR079C, strain IRE1, hits give low values 0.99 | [5] 0.967 | S. cerevisiae deletion strains, locus YJR066W, strain TOR1, hits give low values 0.936 | S. cerevisiae deletion strains, locus YLR113W, strain HOG1, hits give low values 1 | S. cerevisiae deletion strains, locus YNL183C, strain NPR1, hits give low values 0.93 | S. cerevisiae deletion strains, locus YOR231W, strain MKK1, hits give low values 1.01 | S. cerevisiae deletion strains, locus YPL256C, strain CLN2, hits give low values 1.02

CCCCCCCCCCCC(=O)OCC(COP(=O)(O)OCC(O)COP(=O)(O)OCC(COC(=O)CCCCCCCCCCC)OC(=O)CCCCCCCCCCC)OC(=O)CCCCCCCCCCC (centres undefined)
inactive: S. cerevisiae deletion strains, locus YBR021W, strain FUR4, hits give low values 0.99 | S. cerevisiae deletion strains, locus YBR229C, strain ROT2, hits give low values 0.967 | S. cerevisiae deletion strains, locus YCL029C, strain bik1, hits give low values 1.01 | S. cerevisiae deletion strains, locus YDL185W, strain tfp1, hits give low values 0.981 | S. cerevisiae deletion strains, locus YDL192W, strain arf1, hits give low values 0.972 | S. cerevisiae deletion strains, locus YDR101C, strain arx1, hits give low values 1.03 | S. cerevisiae deletion strains, locus YDR318W, strain mcm21, hits give low values 1 | S. cerevisiae deletion strains, locus YDR388W, hits give low values 1.01 | S. cerevisiae deletion strains, locus YDR502C, strain sam2, hits give low values 0.978 | S. cerevisiae deletion strains, locus YER110C, hits give low values 1.03 | S. cerevisiae deletion strains, locus YER155C, strain BEM2, hits give low values 1.02 | S. cerevisiae deletion strains, locus YER167W, strain BCK2, hits give low values 0.953 | S. cerevisiae deletion strains, locus YGL078C, strain dbp3, hits give low values 1.02 | [1] 0.879 | S. cerevisiae deletion strains, locus YGR135W, strain pre9, hits give low values 0.923 | S. cerevisiae deletion strains, locus YGR252W, strain gcn5, hits give low values 0.887 | [4] 0.965 | S. cerevisiae deletion strains, locus YHR079C, strain IRE1 (second series), hits give low values 1.04 | S. cerevisiae deletion strains, locus YHR094C, strain hxt1, hits give low values 1.03 | S. cerevisiae deletion strains, locus YHR200W, strain rpn10, hits give low values 0.995 | S. cerevisiae deletion strains, locus YIL125W, strain kgd1, hits give low values 1.03 | S. cerevisiae deletion strains, locus YIR030C, strain dcg1, hits give low values 1.03 | [5] 0.816 | S. cerevisiae deletion strains, locus YJL134W, strain LCB3, hits give low values 0.975 | S. cerevisiae deletion strains, locus YJL168C, strain set2, hits give low values 1 | S. cerevisiae deletion strains, locus YKL009W, strain mrt4, hits give low values 1.09 | S. cerevisiae deletion strains, locus YKL068W, hits give low values 1.03 | S. cerevisiae deletion strains, locus YKL085W, strain MDH1 (second series), hits give low values 1.01 | S. cerevisiae deletion strains, locus YKL085W, strain MDH1, hits give low values 1.01 | S. cerevisiae deletion strains, locus YKR001C, strain vps1, hits give low values 0.986 | S. cerevisiae deletion strains, locus YLR102C, strain apc9, hits give low values 1.02 | S. cerevisiae deletion strains, locus YLR262C, strain YPT6, hits give low values 0.798 | S. cerevisiae deletion strains, locus YLR268W, strain sec22, hits give low values 0.937 | S. cerevisiae deletion strains, locus YLR330W, strain CHS5, hits give low values 0.964 | S. cerevisiae deletion strains, locus YLR371W, strain rom2, hits give low values 0.971 | S. cerevisiae deletion strains, locus YML032C, strain rad52, hits give low values 1.03 | S. cerevisiae deletion strains, locus YML124C, strain tub3, hits give low values 1.02 | S. cerevisiae deletion strains, locus YMR078C, strain ctf18, hits give low values 1.02 | S. cerevisiae deletion strains, locus YMR223W, strain ubp8, hits give low values 0.962 | S. cerevisiae deletion strains, locus YMR263W, strain SAP30, hits give low values 0.923 | S. cerevisiae deletion strains, locus YNL067W, strain RPL9B, hits give low values 0.891 | S. cerevisiae deletion strains, locus YNL233W, strain BNI4, hits give low values 0.91 | S. cerevisiae deletion strains, locus YNL250W, strain rad50, hits give low values 1.02 | S. cerevisiae deletion strains, locus YNL271C, strain bni1, hits give low values 1 | S. cerevisiae deletion strains, locus YNL298W, strain CLA4, hits give low values 1.01 | S. cerevisiae deletion strains, locus YNL307C, strain MCK1, hits give low values 1.02 | S. cerevisiae deletion strains, locus YNR052C, strain pop2, hits give low values 0.975 | S. cerevisiae deletion strains, locus YOL012C, strain htz1 0.377 | S. cerevisiae deletion strains, locus YOL147C, strain pex11, hits give low values 1.02 | S. cerevisiae deletion strains, locus YOR069W, strain VPS5, hits give low values 0.951 | S. cerevisiae deletion strains, locus YOR136W, strain idh2, hits give low values 1.01 | S. cerevisiae deletion strains, locus YOR144C, strain elg1, hits give low values 1.01 | S. cerevisiae deletion strains, locus YOR184W, strain ser1, hits give low values 0.926 | S. cerevisiae deletion strains, locus YOR316C, strain cot1, hits give low values 1.02 | S. cerevisiae deletion strains, locus YPR119W, strain clb2, hits give low values 1.03 | S. cerevisiae deletion strains, locus YPR141C, strain kar3, hits give low values 1.02 | S. cerevisiae deletion strains, locus YPR163C, strain tif3, hits give low values 1.02 | S. cerevisiae deletion strains, locus YPR167C, strain met16, hits give low values 1.02 | S. cerevisiae deletion strains, strain wtn01, hits give low values 0.947
active: S. cerevisiae deletion strains, locus YDL035C, strain GPR1, hits give low values 0.663 | S. cerevisiae deletion strains, locus YDL074C, strain BRE1, hits give low values 0.72 | S. cerevisiae deletion strains, locus YDL101C, strain DUN1, hits give low values 0.839 | S. cerevisiae deletion strains, locus YDR162C, strain NBP2, hits give low values 0.55 | S. cerevisiae deletion strains, locus YEL061C, strain CIN8, hits give low values 0.861 | S. cerevisiae deletion strains, locus YGL086W, strain mad1, hits give low values 0.927 | S. cerevisiae deletion strains, locus YGL248W, strain PDE1, hits give low values 0.876 | S. cerevisiae deletion strains, locus YGR229C, strain SMI1, hits give low values 0.181 | S. cerevisiae deletion strains, locus YHR129C, strain ARP1, hits give low values 0.902 | S. cerevisiae deletion strains, locus YIL066C, strain RNR3, hits give low values 0.633 | S. cerevisiae deletion strains, locus YIL073C, strain SPO22, hits give low values 0.524 | S. cerevisiae deletion strains, locus YJL187C, strain SWE1 (second series), hits give low values 0.703 | S. cerevisiae deletion strains, locus YJR043C, strain POL32, hits give low values 0.632 | S. cerevisiae deletion strains, locus YKL190W, strain CNB1, hits give low values 0.682 | S. cerevisiae deletion strains, locus YLR039C, strain RIC1, hits give low values 0.671 | S. cerevisiae deletion strains, locus YLR058C, strain SHM2, hits give low values 0.811 | S. cerevisiae deletion strains, locus YLR342W, strain FKS1 (second series), hits give low values 0.549 | S. cerevisiae deletion strains, locus YLR418C, strain cdc73, hits give low values 0.765 | S. cerevisiae deletion strains, locus YML016C, strain PPZ1, hits give low values 0.792 | S. cerevisiae deletion strains, locus YMR307W, strain GAS1, hits give low values 0.475 | [2] 0.589 | [3] 0.715 | S. cerevisiae deletion strains, locus YOL006C, strain TOP1, hits give low values 0.29 | S. cerevisiae deletion strains, locus YOR061W, strain CKA2, hits give low values 0.803 | S. cerevisiae strains, strain wild type, hits give low values 0.56

From PubChem BioAssay AID1159580 (chemical genetic matrix, 2015)
